The record followed here is PubChem BioAssay.

Assay [1] in a line: anti-His antibody binders, primary screen, artefact control for SMM control protein annotation, biochemical, small-molecule microarray, 635 nm fluorescence (AID 1128).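 Further: score merges feature fluorescence with signal-to-noise for each printed compound spot.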 The following applies: anti-His Alexa647 antibody binding, higher = more signal.
Assay [2] has as its system Human papillomavirus type 1a E7 protein (residues 1-88). The assay is described as follows: HPV1a E7 small-molecule binders, primary screen, biochemical, small-molecule microarray, residues 1-88, 635 nm (AID 1129). The note with it: small-molecule microarray binding, fluorescence 635 nm; higher = more signal.
In assay [3] the target is Focal adhesion kinase 1 (Homo sapiens) (UniProt Q05397). Put plainly: small-molecule microarray binders of FAK, primary screen, biochemical, 635/667 nm fluorescence, BSA, DTT (AID 1130).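 Further: composite of spot emission at 667 nm and signal to noise over triplicate slides.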 The note with it: PTK2 binding, 635 nm fluorescence, higher = more signal.
Focal adhesion kinase 1 (Homo sapiens), sequence (Q05397 whole entry, looked up): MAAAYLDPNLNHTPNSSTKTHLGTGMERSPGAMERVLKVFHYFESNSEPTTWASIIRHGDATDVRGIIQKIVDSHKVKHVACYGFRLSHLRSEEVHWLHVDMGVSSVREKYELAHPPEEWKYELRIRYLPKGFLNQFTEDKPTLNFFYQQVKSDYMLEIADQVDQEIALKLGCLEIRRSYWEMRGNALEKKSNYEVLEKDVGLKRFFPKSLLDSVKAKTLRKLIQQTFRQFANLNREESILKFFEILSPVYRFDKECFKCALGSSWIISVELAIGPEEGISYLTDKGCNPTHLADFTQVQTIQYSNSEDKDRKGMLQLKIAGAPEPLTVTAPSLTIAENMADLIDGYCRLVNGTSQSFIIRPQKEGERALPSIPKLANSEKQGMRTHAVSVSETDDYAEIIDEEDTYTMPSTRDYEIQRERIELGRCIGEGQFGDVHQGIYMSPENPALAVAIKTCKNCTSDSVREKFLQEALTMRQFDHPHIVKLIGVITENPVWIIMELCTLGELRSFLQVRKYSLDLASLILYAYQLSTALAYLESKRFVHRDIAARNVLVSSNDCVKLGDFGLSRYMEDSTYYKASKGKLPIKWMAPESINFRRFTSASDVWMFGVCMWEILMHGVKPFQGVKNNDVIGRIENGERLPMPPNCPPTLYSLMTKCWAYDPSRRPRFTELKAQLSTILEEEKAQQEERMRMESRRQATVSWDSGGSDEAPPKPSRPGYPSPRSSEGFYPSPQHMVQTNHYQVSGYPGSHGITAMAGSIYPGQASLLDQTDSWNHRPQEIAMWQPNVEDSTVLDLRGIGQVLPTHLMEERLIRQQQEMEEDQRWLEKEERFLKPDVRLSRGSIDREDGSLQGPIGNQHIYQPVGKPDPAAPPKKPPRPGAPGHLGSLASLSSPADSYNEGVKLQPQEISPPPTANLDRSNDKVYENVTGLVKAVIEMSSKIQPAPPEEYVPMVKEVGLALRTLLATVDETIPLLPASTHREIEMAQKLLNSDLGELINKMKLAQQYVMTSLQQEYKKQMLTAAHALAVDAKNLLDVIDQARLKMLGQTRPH
In assay [4] the test system is Fibrinogen (Alexa647-labelled). Put plainly: fibrinogen binders on compound microarrays, profiling panel, artefact control for SMM control-protein annotation, biochemical, small-molecule microarray, 635/667 nm fluorescence (AID 1131).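 Further: z-score merges 667 nm fluorescence with per-spot signal-to-noise over triplicate slides.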 The note with it: fibrinogen-A647 binding fluorescence, higher = more signal.
The target in assay [5] is Follistatin (Homo sapiens) (UniProt P19883). The assay is described as follows: follistatin binders on small-molecule microarrays, primary screen, biochemical, small-molecule microarray, 635/667 nm fluorescence (AID 1132). The following applies: FST binding, 635 nm fluorescence, higher = more signal.
Follistatin (Homo sapiens), sequence (P19883 whole entry, looked up): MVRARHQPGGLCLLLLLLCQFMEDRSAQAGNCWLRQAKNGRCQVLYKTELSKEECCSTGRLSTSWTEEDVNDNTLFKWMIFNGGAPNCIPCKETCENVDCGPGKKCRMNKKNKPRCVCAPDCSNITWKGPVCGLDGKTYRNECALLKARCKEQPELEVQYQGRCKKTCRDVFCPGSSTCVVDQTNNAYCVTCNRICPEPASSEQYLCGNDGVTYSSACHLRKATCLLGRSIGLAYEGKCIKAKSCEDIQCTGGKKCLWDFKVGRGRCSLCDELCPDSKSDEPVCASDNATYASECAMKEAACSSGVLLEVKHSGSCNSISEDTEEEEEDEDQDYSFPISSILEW
For assay [6], the target named is Fibroblast growth factor 2 (Homo sapiens) (UniProt P09038). Put plainly: FGF2 binders on small-molecule microarrays, primary screen, biochemical, small-molecule microarray, 635/667 nm fluorescence (AID 1133). The note with it: small-molecule microarray binding, FGF2, fluorescence 635/667; higher = more signal.
Fibroblast growth factor 2 (Homo sapiens), sequence (P09038 whole entry, looked up): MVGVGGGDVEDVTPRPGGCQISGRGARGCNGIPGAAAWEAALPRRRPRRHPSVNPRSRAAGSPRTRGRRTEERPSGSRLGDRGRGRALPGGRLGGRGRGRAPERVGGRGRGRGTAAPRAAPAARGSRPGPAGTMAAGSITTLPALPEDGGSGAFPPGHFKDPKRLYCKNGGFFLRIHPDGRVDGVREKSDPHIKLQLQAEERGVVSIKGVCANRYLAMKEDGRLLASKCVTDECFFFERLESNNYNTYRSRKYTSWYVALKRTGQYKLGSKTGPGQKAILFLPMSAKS
The nature of assay [7]: mitochondrial membrane potential change in A549 cells, profiling panel, cell-based, JC-1 fluorescence, basal, 24 h, 100 nL (AID 1138).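 Further: A549 lung adenocarcinoma cells under basal conditions with no added stimulus; test concentration not given here.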 The note with it: higher = more signal.
A further assay has as its system Lefty1. Put plainly: Lefty1 binders on small-molecule microarrays, primary screen, biochemical, small-molecule microarray, 635/667 nm fluorescence (AID 1139). The note with it: small-molecule microarray binding, fluorescence 635/667; higher = more signal.
For assay [8], the system named is wheat germ agglutinin (Triticum aestivum), Alexa647-labelled. The assay is described as follows: wheat germ agglutinin binders on compound microarrays, profiling panel, artefact control for SMM control-protein annotation, biochemical, small-molecule microarray, 635/667 nm fluorescence (AID 1140).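 Further: score merges 667 nm feature emission with signal to noise over triplicate slides.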 The note with it: WGA-A647 binding, 635 nm fluorescence, higher = more signal.

Assay [9] addresses Luciferin 4-monooxygenase (Photinus pyralis) (UniProt P08659). Put plainly: firefly luciferase enzyme inhibitors, primary screen, biochemical, luminescence, purified enzyme, 2006 set (AID 1141).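 Further: cell-free assay with purified firefly luciferase at 100 ng per well in PBS; test concentration not given here.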 The note with it: SteadyGlo luminescence, 30 min, higher = more signal, called active from +8 up or from −8 down.
Assay [10] relates to Wnt5a (protein binding on small-molecule microarray). Put plainly: Wnt5a binders on small-molecule microarray, primary screen, biophysical, 635/667 nm fluorescence (AID 1142).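 Further: fluorescence read at 667 nm with signal to noise per printed feature.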 The note with it: 635 nm fluorescence, higher = more signal.
Assay [11] is described as follows: cell viability in Huh7 cells, primary screen, cytotoxicity control for HCV replication inhibitor project, CellTiter-Glo luminescence, basal, 48 h (AID 1143).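 Further: Huh7 hepatoma cells carrying a hepatitis C replication reporter with no stimulus; test concentration not given here.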 The following applies: Huh7 HCV replicon, higher = more signal, called active from +8 up or from −8 down. A general note: ATP-based viability assays read luminescence as a measure of living cells.
A short description of assay [12]: P. aeruginosa biofilm formation inhibitors, primary screen, PAO1 strain, BacTiter-Glo luminescence, LB-PBS (AID 1144). The note with it: 12 h, higher = more signal.
Assay [13] is described as follows: CREB reporter modulators without forskolin, primary screen, cell-based, PC12, CRE-LacZ reporter, unstimulated (AID 1145). The following applies: no forskolin, luminescence, 4.5 h, higher = more signal, called active from +8 up or from −8 down.
A short description of assay [14]: CREB reporter modulators under forskolin, primary screen, cell-based, PC12, CRE-LacZ reporter, forskolin-stimulated (AID 1146).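 Further: PC12 cells with 6xCRE LacZ reporter stimulated by forskolin 10 µM; beta-galactosidase reporter signal reflecting CREB driven transcription.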 The following applies: luminescence, 4.5 h, higher = more signal, called active from +8 up or from −8 down.
For assay [15], the target named is Streptavidin (Streptomyces avidinii) (UniProt P22629). The assay is described as follows: streptavidin binders on small-molecule microarray, primary screen, artefact control for SMM compound annotation, biophysical, 635/667 nm fluorescence (AID 1147).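 Further: signal reflects streptavidin binding to arrayed compounds as a control protein.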 The following applies: streptavidin binding, higher = more signal.
Streptavidin (Streptomyces avidinii), sequence (P22629 whole entry, looked up): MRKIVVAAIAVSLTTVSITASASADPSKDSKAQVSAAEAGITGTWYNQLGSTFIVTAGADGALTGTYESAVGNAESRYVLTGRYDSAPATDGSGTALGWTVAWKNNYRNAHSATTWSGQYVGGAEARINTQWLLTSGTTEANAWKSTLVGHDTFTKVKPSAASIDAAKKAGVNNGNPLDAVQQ
A short description of assay [16]: small-molecule binders of probe aInhba, primary screen, biochemical, small-molecule microarray, 635/667 nm fluorescence (AID 1148).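 Further: score merges 667nm spot fluorescence with signal-to-noise for antibody binding to printed compounds.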 The following applies: higher = more signal.
The target of assay [17] is Torsin-1A (Homo sapiens) (UniProt O14656). Put plainly: torsin A binders from cell lysate, primary screen, small-molecule microarray, wild-type, 635/667 nm (AID 1149). The following applies: COS7 hTOR1A-WT lysate, 635 nm fluorescence, higher = more signal.
Torsin-1A (Homo sapiens), sequence (O14656 whole entry, looked up): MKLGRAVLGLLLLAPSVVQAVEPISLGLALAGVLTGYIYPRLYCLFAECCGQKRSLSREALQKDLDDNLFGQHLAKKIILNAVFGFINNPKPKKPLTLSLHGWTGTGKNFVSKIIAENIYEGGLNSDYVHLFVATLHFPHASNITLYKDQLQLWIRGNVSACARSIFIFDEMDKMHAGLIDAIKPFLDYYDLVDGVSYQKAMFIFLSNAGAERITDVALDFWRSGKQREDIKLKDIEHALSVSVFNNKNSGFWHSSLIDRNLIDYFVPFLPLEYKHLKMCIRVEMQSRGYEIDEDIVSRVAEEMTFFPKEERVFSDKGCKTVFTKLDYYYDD
Assay [18] has the same target. Put plainly: small-molecule binders of mutant TOR1A in lysate, primary screen, cell lysate, small-molecule microarray, COS7 lysate, 635/667 nm fluorescence (AID 1150).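 Further: score pools 667 nm emission and signal to noise measuring lysate protein binding.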 The note with it: COS7 hTOR1A mutant lysate, 635 nm fluorescence, higher = more signal.
For assay [19], the system named is Sonic hedgehog protein (Shh). Put plainly: small-molecule binders of Shh protein, primary screen, biochemical, small-molecule microarray, 635/667 nm fluorescence (AID 1151).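 Further: Shh protein binding to compounds spotted on small-molecule microarray slides; score combines spot fluorescence intensity with signal-to-noise across triplicate slides.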 The following applies: small-molecule microarray binding, 635 nm fluorescence; higher = more signal.

The source made the active and inactive calls. Unless noted, how the calls were made is not given here.

Luciferin 4-monooxygenase (Photinus pyralis), sequence (P08659 whole entry, looked up): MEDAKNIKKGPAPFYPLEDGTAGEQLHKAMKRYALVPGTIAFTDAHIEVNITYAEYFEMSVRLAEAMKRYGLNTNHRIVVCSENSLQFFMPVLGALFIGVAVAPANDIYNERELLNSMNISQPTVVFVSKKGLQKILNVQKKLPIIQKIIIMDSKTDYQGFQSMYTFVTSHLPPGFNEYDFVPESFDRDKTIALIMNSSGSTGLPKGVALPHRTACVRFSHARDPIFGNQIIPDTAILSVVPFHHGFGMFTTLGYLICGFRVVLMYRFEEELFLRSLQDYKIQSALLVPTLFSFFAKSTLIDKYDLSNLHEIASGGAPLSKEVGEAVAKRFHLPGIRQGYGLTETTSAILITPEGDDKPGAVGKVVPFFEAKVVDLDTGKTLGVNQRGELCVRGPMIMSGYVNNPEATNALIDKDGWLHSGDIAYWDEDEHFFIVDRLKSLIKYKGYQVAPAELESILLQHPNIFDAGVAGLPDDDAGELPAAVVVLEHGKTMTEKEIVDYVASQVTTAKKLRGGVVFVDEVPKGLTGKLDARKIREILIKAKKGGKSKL

For the compound `[N-]=[N+]=NCc1ccccc1C[C@]1(C(=O)NCc2ccccc2)N=C(c2ccc(OCCCO)cc2)O[C@H]1c1ccccc1CN=[N+]=[N-]`, the composite z-score in [1] was 1.75; in assay [2], 0.986; in assay [3], 0.586; in [4], 0.91; in assay [5] it was 0.821; in assay [6] it was -0.31. The composite z-score is -0.503 in the assay on Lefty1; 0.328 in assay [8]; 0.477 in [10]; 0.208 in [15]; 0.237 in [16]; 0.135 with Torsin-1A (Homo sapiens) [17]. The composite z-score is 0.623 with Torsin-1A (Homo sapiens) [18] and -0.603 in assay [19]. Also, the z-score in assay [7] was 0.064; in [9], -1.16 (inactive); in assay [11], -4.58 (inactive); in assay [12], -0.333 (inactive); in assay [13], 1.27 (inactive); in assay [14] it was -1.73 (inactive).

In the case of `COc1cc2c(cc1O)C(C1CC1)N(Cc1ccc([N+](=O)[O-])o1)CC2` (stereo not given), the composite z-score in [1] was 0.852; in assay [2], 1.12; in [3], 0.325; in [4], 0.577; in assay [5] it was 0.361; in assay [6] it was -0.0629. The composite z-score in the assay with Lefty1 is -0.546; in assay [8], 1.06; in assay [10] it was 0.128; in assay [15] it was 1.63; in [16] it was 0.161; in the assay with Torsin-1A (Homo sapiens) [17] it was 0.322. The composite z-score is 0.521 with Torsin-1A (Homo sapiens) [18] and -0.575 in [19]. Further, the z-score in [7] is -0.184; in assay [9], -0.924 (inactive); in assay [11], -0.148 (inactive); in assay [12], 0.741 (inactive); in assay [13], 0.0924 (inactive); in [14] it was 0.786 (inactive).

As for `CCOC(=O)C1=CC[C@@H](c2ccccc2)N(S(=O)(=O)c2ccc(C)cc2)[C@H]1C#N`, the composite z-score in assay [1] is 0.806; in assay [2] it was 1.2; in assay [3] it was 0.721; in [4], 0.986; in assay [5] it was -0.33; in assay [6] it was -0.162. Besides, the composite z-score is -0.565 in the assay on Lefty1; 0.517 in assay [8]; 0.114 in assay [10]; 0.93 in [15]; 0.134 in assay [16]; 0.0439 in the assay with Torsin-1A (Homo sapiens) [17]. Besides, the results for the composite z-score (in the assay with Torsin-1A (Homo sapiens) [18]; in assay [19]) were 0.189 and -0.707, respectively. The z-score in assay [7] is -0.604; in assay [9], -0.227 (inactive); in assay [11], -1.82 (inactive); in assay [12], 0.184 (inactive); in assay [13], -0.48 (inactive); in [14], 3.56 (inactive).

Regarding `C=C(/C(=C/C[C@H](OC(=O)c1ccncc1)c1ccccc1OCCO)c1cc(C(=O)OC)ccc1OC)C(C)C`, the composite z-score was 0.32 in [1]; 1.08 in assay [2]; -0.145 in assay [3]; 0.314 in assay [4]; 1.07 in assay [5]; 1.39 in [6]. For the same compound, the composite z-score in the assay with Lefty1 is 0.67; in [8], 0.351; in assay [10], 0.913; in assay [15], -0.0945; in assay [16], -0.0375; in the assay with Torsin-1A (Homo sapiens) [17], 0.712. Further, the composite z-score amounted to 0.441 with Torsin-1A (Homo sapiens) [18] and 1.74 in [19]. For the same compound, the z-score in assay [7] is -0.032; in [9] it was -0.538 (inactive); in assay [11], -1.5 (inactive); in assay [12], -0.439 (inactive); in assay [13], 6.99 (inactive); in assay [14], 0.644 (inactive).

For `C=C(COC)C(=O)CC[C@@H](OC(=O)c1cccnc1)c1cccc(OCCO)c1`, the composite z-score in assay [1] is -0.007; in assay [2], 0.23; in [3], -0.437; in assay [4], -1.48; in [5], 1.29; in assay [6], 0.773. Also, the composite z-score was 1.19 in the assay on Lefty1; 0.981 in assay [8]; 0.0666 in assay [10]; -0.296 in assay [15]; -0.127 in assay [16]; 0.653 in the assay with Torsin-1A (Homo sapiens) [17]. The figures for the composite z-score (in the assay with Torsin-1A (Homo sapiens) [18]; in assay [19]) were 0.778 and 1.37, respectively. Also, the z-score in assay [7] was 0.525; in assay [9] it was -2.86 (inactive); in assay [11] it was -0.864 (inactive); in assay [12], -0.652 (inactive); in [13], 8.15 (active); in [14], 5.43 (inactive).
